Assay outcomes deposited in PubChem BioAssay by The Scripps Research Institute Molecular Screening Center.
Hits are enriched below; roughly 1.8% of the tested compounds scored in any of these assays.
PME-1 primary – blocks human protein phosphatase methylesterase 1; recombinant PME-1, FP-Rh probe fluorescence polarization; inhibition, % at 5.9 µM; actives 0.53% (n = 320,000);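 active = inhibition above the campaign mean of all compounds plus 3 SD, cut at about 26% in these data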;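 also: competitive labeling of PME-1 active site by serine hydrolase directed probe; 0% = PME-1 with DMSO and 100% = wells lacking PME-1 enzyme; inhibitors block probe labeling so polarization falls and inhibition rises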
Target sequence (Q9Y570 whole entry, looked up): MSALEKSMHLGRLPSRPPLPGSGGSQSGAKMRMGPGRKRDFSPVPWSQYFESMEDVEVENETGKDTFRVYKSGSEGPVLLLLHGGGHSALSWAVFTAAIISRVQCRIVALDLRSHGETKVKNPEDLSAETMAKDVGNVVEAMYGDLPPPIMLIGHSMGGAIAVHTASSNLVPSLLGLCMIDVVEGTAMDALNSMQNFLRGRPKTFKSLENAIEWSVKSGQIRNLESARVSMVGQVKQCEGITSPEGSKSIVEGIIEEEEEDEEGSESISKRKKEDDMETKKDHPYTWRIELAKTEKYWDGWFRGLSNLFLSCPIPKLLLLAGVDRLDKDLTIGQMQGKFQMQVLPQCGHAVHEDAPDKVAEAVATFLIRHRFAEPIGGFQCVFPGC
Fam108B inh – Fam108B inhibition, counter-screen for RBBP9 inhibitors; recombinant Fam108B, FP-Rh probe fluorescence polarization; inhibition, % at 9.51 µM; actives 0.33% (n = 300,000); AID 1947;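 active = inhibition above the screen mean inhibition plus 3 SD, computed separately per campaign, cut at about 18% in these data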;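 also: inhibitors lower polarization as less probe binds the enzyme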
LYPLA1 counter – blocks human lysophospholipase 1, a PME1 counter-screen | O75608 | AID 2174 | recombinant LYPLA1, FP-Rh probe fluorescence polarization | actives 0.16% (n = 320,000) | inhibition, % at 5.9 µM;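 active = inhibition above the mean of all tested compounds plus 3 SD, set per campaign, cut at about 14% in these data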;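 also: inhibitors block serine hydrolase probe labeling of LYPLA1 so polarization falls; 0% = enzyme with DMSO and 100% = wells lacking LYPLA1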
LYPLA2 inh – blocks human lysophospholipase 2, a PME1 counter-screen | O95372 | recombinant LYPLA2, FP-Rh probe fluorescence polarization | inhibition, % at 5.9 µM | actives 0.38% (n = 320,000);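 active = inhibition above the screen-wide mean plus 3 SD, limit set per campaign, cut at about 26% in these data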;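 also: 0% = LYPLA2 with DMSO and 100% = wells lacking LYPLA2 enzyme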
Target sequence (O95372 whole entry, looked up): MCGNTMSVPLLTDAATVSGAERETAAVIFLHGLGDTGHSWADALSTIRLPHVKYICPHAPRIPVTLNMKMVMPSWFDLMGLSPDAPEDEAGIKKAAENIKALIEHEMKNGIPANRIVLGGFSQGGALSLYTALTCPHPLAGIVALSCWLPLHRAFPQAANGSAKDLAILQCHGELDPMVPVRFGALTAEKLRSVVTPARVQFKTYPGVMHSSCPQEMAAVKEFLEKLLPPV
GSTO1 inh – blocks human GSTO1 in RBBP9 counter-screen; recombinant GSTO1, activity-based probe fluorescence polarization; P78417; actives 1.1% (n = 300,000); inhibition, % at 5.96 µM; AID 1974;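 active = inhibition above the campaign mean inhibition plus 3 SD, cut at about 35% in these data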;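 also: 0% = GSTO1-1 with DMSO and 100% = wells lacking GSTO1-1 enzyme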
PAD4 FP inh – PAD4 (human) enzyme inhibition; Q9UM07; recombinant PAD4, RCA probe fluorescence polarization; inhibition, % at 6.36 µM; actives 0.41% (n = 330,000); AID 485272;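 active = percent inhibition above a cutoff equal to the mean of all tested compounds plus 3 SD, cut at about 15% in these data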;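 also: 0% = PAD4 with RCA probe and DMSO and 100% = probe without PAD4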
Numbers without * were called inactive; . = no result given.

SMILES | PME-1 primary | Fam108B inh | LYPLA1 counter | LYPLA2 inh | GSTO1 inh | PAD4 FP inh
COc1ccc(N2CCN(c3ncnc4c3[nH]c3ccccc34)CC2)cc1 | 32.4* | 13.2 | 5.0 | 9.6 | 0.6 | -1.3
O=C(NCC(=O)N1CCOCC1)c1ccccc1 | -0.6 | 3.5 | -0.3 | 7.8 | 1.3 | -2.7
COc1cccc(NC(=O)C2CCC(CNS(=O)(=O)c3ccc4c(c3)CC(C)N4C(C)=O)CC2)c1 (configuration not stated) | 7.2 | -0.6 | -1.5 | 4.2 | 35.3* | 4.2
CC(C)(C)OC(=O)NCCCC1=CC2=CC(=O)C(C)(OC(=O)c3ccc(Cl)nc3)C(=O)C2=CO1 (configuration not stated) | 25.2 | 7.5 | 17.9* | 16.4 | 22.2 | 25.5*
COc1cccc(NC2=C(NCCO)C(=O)c3ccccc3C2=O)c1 | 5.5 | 1.2 | 5.8 | 15.0 | 12.0 | -5.9
CCOCCOC(=O)c1cccc2c1-c1ccccc1C2=O | 1.1 | -3.6 | -3.7 | -3.1 | -0.7 | 3.0
O=C1N=C(c2ccccc2)S/C1=C\c1cccs1 | 5.3 | 3.7 | -1.9 | -0.7 | 7.0 | 3.0
COC(=O)c1cc(NC(=O)COC(=O)C2CCC2)cc(C(=O)OC)c1 | 0.2 | -0.1 | 2.0 | 6.2 | 2.5 | -3.8
O=C(CCl)NC1CCCc2ccccc21 (configuration not stated) | -9.0 | 3.9 | -2.3 | -0.1 | 72.3* | 7.2
CCN1CC=C2C(C#N)=C(N)C(C#N)(C#N)C(CCc3ccccc3)C2C1 (configuration not stated) | 3.6 | 0.4 | 1.7 | 2.1 | 0.9 | 20.0*
CC(C)=CCc1cc(-c2oc3cc(O)cc(O)c3c(=O)c2O)ccc1O | 34.1* | 6.8 | -2.0 | 5.7 | 5.6 | -3.1
CCN(CC)C(=O)c1csc(Nc2cccc3ccccc23)n1 | 37.3* | 0.8 | 4.9 | 3.4 | 7.9 | -1.3
Cc1ccc(C(=O)NCC(=O)NCCCc2ccccc2)cc1 | -2.1 | -3.9 | 1.4 | 0.2 | 2.6 | 2.6
CCOc1ncccc1C(=O)NCc1ccc(OC)c(OC)c1 | -5.7 | 12.5 | -1.1 | 0.6 | 6.8 | -0.8
c1ccc2c(c1)CC1(CCCCC1)n1nnnc1-2 | 0.0 | -1.4 | 3.4 | 3.4 | -2.7 | 1.6
COC/C=C/C1=CC2=CC(=O)C(C)(OC(=O)c3cnc4ccccc4n3)C(=O)C2=CN1c1ccc(CO)cc1 (configuration not stated) | 5.3 | 11.3 | 0.9 | 9.6 | 36.7* | 6.7
CCOc1ccc(NC(=O)C(c2ccccn2)N(C(=O)CCl)c2ccc(OC)cc2)cc1 (configuration not stated) | 3.5 | 2.3 | 3.7 | -4.9 | 35.6* | -9.3
COC(=O)CNC(=O)C1Nc2ccccc2C2C=CCC12 (configuration not stated) | 7.0 | 6.9 | -2.9 | -0.9 | 42.7* | -13.9
CCCCN(CC)CCCNC(=O)c1cn(CC)c2ccc(S(=O)(=O)N3CCc4ccccc4C3)cc2c1=O | 35.6* | -1.3 | 1.2 | -8.2 | 0.2 | 5.7
c1ccc(-c2ncnc3nc4n(c23)CCC4)cc1 | -1.7 | 3.0 | -2.4 | -6.8 | -1.2 | -0.6
COc1ccc(/C=N/Nc2cc(N3CCCC3)nc(N3CCCC3)n2)cc1 | 20.4 | 5.2 | 0.4 | 4.8 | 36.5* | -5.1
Cc1ccc(NC(=O)CCl)cc1S(=O)(=O)N1CCCCCC1 | 3.0 | 3.7 | 1.3 | 6.1 | 75.9* | -3.9
CC(C)Oc1cccc(C(=O)C2CCCN(Cc3cnc(N4CCOCC4)s3)C2)c1 (configuration not stated) | 1.6 | -4.5 | -1.9 | -8.2 | 7.3 | -4.4
CCOC(=O)C1CCN(C2=NC(=O)/C(=C/c3ccc(OC)c(OC)c3)S2)CC1 | 3.0 | -2.8 | -1.7 | -2.1 | -4.1 | 1.6
COc1ccc(C(=O)Oc2ccc3ccc(=O)oc3c2)cc1 | -1.6 | 5.2 | -4.0 | 9.3 | 0.5 | 0.7
SMILES | PME-1 primary | Fam108B inh | LYPLA1 counter | LYPLA2 inh | GSTO1 inh | PAD4 FP inh
O=C(O)c1cccc(N/N=C(\N=Nc2ccccc2)c2ccccc2)c1 | 10.5 | 8.0 | 2.6 | 9.5 | 21.1 | 0.9
CCOC(=O)/C(C#N)=N/Nc1ccc(S(=O)(=O)Nc2cc(OC)nc(OC)n2)cc1 | -3.4 | 1.2 | -1.5 | -0.3 | -1.5 | -2.9
Cc1ccc(SCc2[nH]nc3c2C(C(C)C)C(C#N)=C(N)O3)cc1 (configuration not stated) | -6.2 | -5.5 | 2.5 | 3.4 | -7.6 | -4.9
Cc1cccc(Oc2cc(N)cc([N+](=O)[O-])c2)c1 | -0.1 | -4.5 | 2.5 | 31.2* | 2.2 | -0.1
O=C(N/C(=C\c1ccco1)C(=O)N1CCCC1CO)c1ccccc1 (configuration not stated) | 2.5 | -8.1 | -0.8 | -7.1 | 10.2 | -4.0
O=C1c2ccccc2-c2c1cccc2C(=O)N1CCN(C(=O)c2ccco2)CC1 | 2.7 | 2.6 | 3.3 | -0.7 | -4.8 | 10.1
CN(CCOc1ccccc1)CC(=O)Nc1ccc(Cl)cc1[N+](=O)[O-] | -0.7 | 4.0 | -0.8 | 1.8 | 6.9 | -3.8
CCCN(CCC)CCCNC(=O)c1cn(CC)c2ccc(S(=O)(=O)N(C)C3CCCCC3)cc2c1=O | 49.1* | 3.8 | -4.4 | -8.2 | -0.3 | 1.3
O=C1CNC(=S)N1CCc1ccc(O)c(O)c1 | 1.5 | -0.2 | 1.3 | 3.2 | 60.5* | -2.9
CCCN(CC(=O)Nc1ccccc1C)C(=O)COC(=O)CSc1ccc([N+](=O)[O-])cc1 | 28.1* | 0.7 | -1.6 | 1.7 | 7.3 | 11.9
CC(=O)OCC1(C)CN(c2ccccc2)N(C(=O)c2ccc(F)cc2)C1=O (configuration not stated) | 6.9 | -2.8 | 0.9 | 5.8 | 36.1* | -2.0
CCc1ccccc1N1CC(C(=O)N2Cc3ccccc3CC2C(N)=O)CC1=O (configuration not stated) | . | . | . | . | . | 0.2
NS(=O)(=O)c1ccc(N=Nc2c[nH]c(=O)c(O)c2)cc1 | -66.0 | 4.1 | -3.6 | -9.0 | 64.4* | 2.9
O=CN/N=C/c1c(O)ccc2ccccc12 | -0.8 | -6.0 | 0.0 | -4.1 | 15.4 | -3.3
O=C(c1ccc(NC(=O)C(c2ccccc2)c2ccccc2)cc1)c1ccc(C(=O)O)c(C(=O)O)c1 | -4.7 | -3.9 | 4.6 | -1.4 | -12.3 | -3.1
COc1cc(OC)cc(-c2nnc(Sc3ccc(C=O)cc3[N+](=O)[O-])o2)c1 | 5.4 | 13.7 | -0.8 | 10.1 | 17.9 | 26.5*
COc1cc(/C=C2/C(=O)N(c3ccccc3)N=C2C)ccc1OS(=O)(=O)c1ccccc1 | 12.8 | 10.2 | -4.6 | 1.6 | 35.7* | 36.3*
COc1ccc(NC(=O)CN(C)C(=O)c2cc(-c3ccco3)nc3ccccc23)cc1 | -5.9 | 3.0 | -2.8 | 6.2 | 37.0* | -7.4
Nn1c(C2COc3ccccc3O2)n[nH]c1=S (configuration not stated) | -3.5 | -3.9 | -1.1 | 0.1 | 35.4* | -5.5
O=C(NC1CCCC1)c1cccc(Oc2ccccc2)c1 | 4.4 | -1.9 | 0.3 | 9.1 | 3.1 | 8.7
COc1cc(/C=C2/CCc3ccccc3C2=O)cc(OC)c1OC | 9.1 | -3.3 | 4.5 | 30.1* | -3.4 | 0.1
CCOc1ccc(NC(C(=O)Nc2cccc(C(C)=O)c2)c2ccccc2)cc1 (configuration not stated) | 32.0* | 6.0 | -5.5 | 3.9 | -6.7 | -1.3
